Consider 33 molecules from PubChem BioAssay (EPA / NIEHS).

Records with an inconclusive call do not appear. Active and inactive are the calls of the source. Rule for the calls, unless noted: active = hit-call score of the fitted dose curve at least 0.9, where 1 is the maximum; inconclusive = response in the unintended direction; inactive = score below 0.9.

Sequence of Retinoic acid receptor alpha (Homo sapiens) (P10276 whole entry, looked up): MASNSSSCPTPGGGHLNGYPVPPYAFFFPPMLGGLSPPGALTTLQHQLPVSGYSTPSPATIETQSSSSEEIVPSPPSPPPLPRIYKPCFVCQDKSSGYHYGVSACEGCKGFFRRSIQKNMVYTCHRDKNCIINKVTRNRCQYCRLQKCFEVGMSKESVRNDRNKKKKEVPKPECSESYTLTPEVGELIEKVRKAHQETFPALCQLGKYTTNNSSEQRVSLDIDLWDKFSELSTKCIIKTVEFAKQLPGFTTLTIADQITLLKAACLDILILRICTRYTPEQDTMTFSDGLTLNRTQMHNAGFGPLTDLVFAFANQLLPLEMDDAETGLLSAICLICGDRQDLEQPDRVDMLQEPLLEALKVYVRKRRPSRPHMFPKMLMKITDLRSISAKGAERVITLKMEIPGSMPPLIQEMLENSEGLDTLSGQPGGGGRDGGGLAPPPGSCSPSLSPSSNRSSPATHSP

Read-out in the first assay: Intercellular Adhesion Molecule 1 (ICAM1), ICAM1 (gene 3383)
The assay is described as follows: BSK_3C_ICAM1: BioMAP Diversity Plus: 3C Assay for Intercellular Adhesion Molecule 1 (ICAM1) Biomarker Activity (AID 2283003; active = hit-call score of the fitted dose curve at least 0.9, where 1 is the maximum; inactive = score below 0.9). Particulars: primary human endothelial cells (HUVEC); actives raise or lower the signal. Put shortly:
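HUVEC primary cells stimulated under 3C conditions; ICAM1 measured by ELISA 24 h after compound dosing. Curves fitted bidirectionally against the DMSO baseline. Overt cytotoxicity checked by SRB staining of parallel cultures.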
Take `OC(O)C(F)(F)C(F)(F)F`: the result was inactive.
Same read-out and setting: the result for `Brc1nc2ccccc2s1` reads “inactive”; that for `COC(F)(C(F)F)C(F)(F)F` (stereo unspecified), “inactive”.
Still for that read-out and setting: then `OCCCCC(F)(F)C(F)(F)C(F)(F)C(F)(F)F`, with “inactive”; and `C[C@]12CC[C@H]3C(=CCc4cc(O)ccc43)[C@@H]1CCC2=O`, with “inactive”.
Consider `O=C1C=CC(=O)N1c1ccc(Cc2ccc(N3C(=O)C=CC3=O)cc2)cc1`, for which the AC50 was 9.7 µM (active).
The same measure, in the same setting: the result for `O=C1c2c(O)ccc(Nc3ccc(CCO)cc3)c2C(=O)c2c([N+](=O)[O-])ccc(O)c21` reads 20 µM (active).
In the case of `Nc1cc([N+](=O)[O-])cc(Cl)c1O`, the outcome was inactive.
Turning to `CCOC(=O)CC(=O)C(F)(F)C(F)(F)F`, the result was inactive.
The same measure, in the same setting: the result for `O=S(=O)(O)CCC(F)(F)C(F)(F)C(F)(F)C(F)(F)F` reads “inactive”.
`Cc1ccc(S(=O)(=O)C(I)I)cc1`: the AC50 was 3.35 µM (active).
`NC(=O)C(F)(F)C(F)(F)C(F)(F)F`: the result was inactive.
In the case of `Cc1cnccn1`, the result was inactive.

Another assay deals with human Retinoic Acid Receptor beta (RARb), RARB (gene 5915) (UniProt P10826). The assay is described as follows: ATG_RARb_TRANS: Attagene TRANS-FACTORIAL HepG2 Assay for human Retinoic Acid Receptor beta (AID 2283004).
Sequence of human Retinoic Acid Receptor beta (RARb), RARB (gene 5915) (P10826 whole entry, looked up): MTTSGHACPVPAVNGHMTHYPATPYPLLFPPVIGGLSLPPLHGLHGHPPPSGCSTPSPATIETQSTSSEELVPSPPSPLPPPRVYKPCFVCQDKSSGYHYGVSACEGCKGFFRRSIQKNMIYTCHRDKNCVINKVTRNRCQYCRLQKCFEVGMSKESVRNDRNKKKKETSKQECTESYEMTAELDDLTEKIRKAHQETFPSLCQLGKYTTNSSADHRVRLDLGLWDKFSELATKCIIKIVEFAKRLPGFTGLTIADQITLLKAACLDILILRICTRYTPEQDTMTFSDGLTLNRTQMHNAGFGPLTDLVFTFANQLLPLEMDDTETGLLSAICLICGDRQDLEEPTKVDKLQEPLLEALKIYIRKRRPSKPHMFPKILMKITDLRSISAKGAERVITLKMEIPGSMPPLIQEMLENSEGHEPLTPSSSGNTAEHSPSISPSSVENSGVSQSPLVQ
Conditions: not given
An outline of the steps: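 Induction of reporter mRNA from a chimeric RARb-Gal4 construct was measured by RT-PCR, FAM labelling, HpaI digestion and capillary electrophoresis. Measurements followed 24 h compound treatment of transiently transfected human HepG2 liver cells, with DMSO as baseline.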
With `Nc1cccnc1N`, the molecule was called inactive.
For `CCOCN(C(=O)CS(=O)(=O)O)c1c(C)cccc1CC`, the call was inactive.
On to `C[C@]12CC[C@H]3C(=CCc4cc(O)ccc43)[C@@H]1CCC2=O`, for which the molecule was classed as inactive.
Same read-out and setting: the result for `O=C1c2c(O)ccc(Nc3ccc(CCO)cc3)c2C(=O)c2c([N+](=O)[O-])ccc(O)c21` reads “inactive”.
Still for that read-out and setting: then `CCN=c1cc2oc3cc(NCC)c(C)cc3c(-c3ccccc3C(=O)OCC)c-2cc1C`, with “inactive”; and `CCn1c2ccccc2c2ccccc21`, with “inactive”; and `CSc1ccc(O)cc1C`, with “inactive”.
In the case of `C=C(C)CCCC`, the outcome was inactive.

The next assay concerns the target Retinoic acid receptor alpha (Homo sapiens) (UniProt P10276). In words: ATG_RARa_TRANS: Attagene TRANS-FACTORIAL HepG2 Assay for human Retinoic Acid Receptor alpha (RARa) (AID 2283005).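 For AC50: potency for increased reporter signal meaning RARa activation over DMSO.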
Conditions: not given
Put shortly:
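Reporter transcripts, measured by RT-PCR with fluorescent labeling and capillary electrophoresis after 24 h dosing, reflect activity of an exogenous human RARa–GAL4 fusion in transiently transfected HepG2. Fitted for increase relative to DMSO.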
Regarding `OCCCc1cccnc1`, the molecule was called inactive.
The same measure, in the same setting: then `N#Cc1ccccc1O`, with “inactive”.
As to `COC(F)(C(F)F)C(F)(F)F` (stereo unspecified), the call was inactive.
For `Nc1cccnc1N`, the AC50 was 70.8 µM (active).
With `CCC/C=C/CO`, the call was inactive.
On to `O=C(Cl)c1ccc(Cl)cc1Cl`, for which the molecule was called inactive.
For `C[C@]12CC[C@H]3C(=CCc4cc(O)ccc43)[C@@H]1CCC2=O`, the call was inactive.
`O=C1C=CC(=O)N1c1ccc(Cc2ccc(N3C(=O)C=CC3=O)cc2)cc1`: the result was inactive.
On the same count and under the same terms, the result for `O=C1c2c(O)ccc(Nc3ccc(CCO)cc3)c2C(=O)c2c([N+](=O)[O-])ccc(O)c21` reads “inactive”.
Regarding `CC(=O)CCC(C)C`, the molecule was classed as inactive.
On the same count and under the same terms, the result for `O=S(=O)(O)CCC(F)(F)C(F)(F)C(F)(F)C(F)(F)F` reads “inactive”.
The same measure, in the same setting: the result for `CCn1c2ccccc2c2ccccc21` reads “inactive”; that for `Cc1cnccn1`, “inactive”; that for `C=C(C)CCCC`, “inactive”.

Read-out in another assay: not listed separately
In words: BSK_3C_Proliferation: Cell Proliferation Assessment in the BioMAP Diversity Plus: 3C Assay (AID 2283006; active = hit-call score of the fitted dose curve at least 0.9, where 1 is the maximum; inactive = score below 0.9;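 for AC50: potency may reflect either rise or fall in cell number versus DMSO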). The following applies: primary human endothelial cells (HUVEC). An outline of the steps:
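Subconfluent HUVEC (3C system) cultured with chemical; relative cell number read at 48 h by sulforhodamine B total-protein staining (0.1% SRB after 10% TCA fixation, 560 nm). Bidirectional fit relative to DMSO.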
For the molecule `OC(O)C(F)(F)C(F)(F)F`, the outcome was inactive.
`Brc1nc2ccccc2s1`: the result was inactive.
As for `COC(F)(C(F)F)C(F)(F)F` (stereo unspecified), the result was inactive.
On to `OCCCCC(F)(F)C(F)(F)C(F)(F)C(F)(F)F`, for which the outcome was inactive.
With `C[C@]12CC[C@H]3C(=CCc4cc(O)ccc43)[C@@H]1CCC2=O`, the AC50 is 32.1 µM (active).
Consider `O=C1C=CC(=O)N1c1ccc(Cc2ccc(N3C(=O)C=CC3=O)cc2)cc1`, for which the AC50 was 3.52 µM (active).
Take `O=C1c2c(O)ccc(Nc3ccc(CCO)cc3)c2C(=O)c2c([N+](=O)[O-])ccc(O)c21`: the AC50 is 20 µM (active).
With `Nc1cc([N+](=O)[O-])cc(Cl)c1O`, the result was inactive.
The same measure, in the same setting: then `CCOC(=O)CC(=O)C(F)(F)C(F)(F)F`, with “inactive”; and `O=S(=O)(O)CCC(F)(F)C(F)(F)C(F)(F)C(F)(F)F`, with “inactive”.
Turning to `Cc1ccc(S(=O)(=O)C(I)I)cc1`, the AC50 is 0.593 µM (active).
With `NC(=O)C(F)(F)C(F)(F)C(F)(F)F`, the result was inactive.
Consider `Cc1cnccn1`, for which the result was inactive.

The target of another assay is Peroxisome proliferator-activated receptor gamma (Homo sapiens) (UniProt P37231). The assay is described as follows: ATG_PPARg_TRANS: Attagene TRANS-FACTORIAL HepG2 Assay for human Peroxisome Proliferator-activated Receptor-gamma (PPARg) (AID 2283007).
Sequence of Peroxisome proliferator-activated receptor gamma (Homo sapiens) (P37231 whole entry, looked up): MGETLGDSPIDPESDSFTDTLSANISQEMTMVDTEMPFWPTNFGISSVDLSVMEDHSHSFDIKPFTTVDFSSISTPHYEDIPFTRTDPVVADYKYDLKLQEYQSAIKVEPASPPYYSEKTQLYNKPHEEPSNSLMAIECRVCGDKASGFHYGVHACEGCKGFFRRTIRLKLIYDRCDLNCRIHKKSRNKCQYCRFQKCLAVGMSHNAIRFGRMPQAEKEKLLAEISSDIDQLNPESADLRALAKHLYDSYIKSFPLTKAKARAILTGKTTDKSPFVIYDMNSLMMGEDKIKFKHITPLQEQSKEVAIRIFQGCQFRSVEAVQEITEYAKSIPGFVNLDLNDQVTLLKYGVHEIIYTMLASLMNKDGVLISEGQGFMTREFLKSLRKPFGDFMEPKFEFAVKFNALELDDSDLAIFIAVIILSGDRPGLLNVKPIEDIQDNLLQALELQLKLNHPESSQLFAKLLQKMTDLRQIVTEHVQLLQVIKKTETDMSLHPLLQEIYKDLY
Conditions: not given
An outline of the steps:
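After 24 h of chemical exposure, transfected HepG2 cells carrying PPARγ-Gal4 chimera reporter constructs are lysed for RNA. Reporter transcripts are measured by RT-PCR and capillary electrophoresis with fluorescent labelling, and gain of signal is fitted versus DMSO.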
Consider `OCCCc1cccnc1`, for which the call was inactive.
As for `OC(O)C(F)(F)C(F)(F)F`, the outcome was inactive.
Turning to `Brc1nc2ccccc2s1`, the AC50 is 23.5 µM (active).
For `N#Cc1ccccc1O`, the call was inactive.
Same read-out and setting: the result for `COC(F)(C(F)F)C(F)(F)F` (stereo unspecified) reads “inactive”; that for `Nc1cccnc1N`, “inactive”; that for `Nc1c(Br)cc([N+](=O)[O-])cc1Br`, “inactive”.
For `OCCCCC(F)(F)C(F)(F)C(F)(F)C(F)(F)F`, the outcome was inactive.
Turning to `CCC(Cc1c(I)cc(I)c(N)c1I)C(=O)O` (stereo unspecified), the concentration at half-maximal activity (AC50) was 29.5 µM (active).
With `CCC/C=C/CO`, the molecule was classed as inactive.
Still for that read-out and setting: then `CCOCN(C(=O)CS(=O)(=O)O)c1c(C)cccc1CC`, with “inactive”.
The same measure, in the same setting: then `O=C(Cl)c1ccc(Cl)cc1Cl`, with “inactive”; and `C[C@]12CC[C@H]3C(=CCc4cc(O)ccc43)[C@@H]1CCC2=O`, with “inactive”.
With `O=C1C=CC(=O)N1c1ccc(Cc2ccc(N3C(=O)C=CC3=O)cc2)cc1`, the outcome was inactive.
`O=C1c2c(O)ccc(Nc3ccc(CCO)cc3)c2C(=O)c2c([N+](=O)[O-])ccc(O)c21`: the AC50 was 13 µM (active).
`CCOC(=O)CC(=O)C(F)(F)C(F)(F)F`: the result was inactive.
Consider `O=S(=O)(O)CCC(F)(F)C(F)(F)C(F)(F)C(F)(F)F`, for which the call was inactive.
Still for that read-out and setting: the result for `CC(C)=CCCC(C)O` (stereo unspecified) reads “inactive”.
In the case of `CCc1cc(Cc2cc(CC)c(N)c(CC)c2)cc(CC)c1N`, the AC50 was 0.886 µM (active).
On to `CCN=c1cc2oc3cc(NCC)c(C)cc3c(-c3ccccc3C(=O)OCC)c-2cc1C`, for which the outcome was inactive.
On the same count and under the same terms, then `Cc1ccc2c(c1)OCC(=O)CO2`, with “inactive”; and `CCn1c2ccccc2c2ccccc21`, with “inactive”.
With `CCCCCCCCn1sc(Cl)c(Cl)c1=O`, the AC50 is 11.1 µM (active).
For `O=S(=O)(O)c1ccc(Cl)cc1`, the molecule was called inactive.
In the case of `Cc1ccc(S(=O)(=O)C(I)I)cc1`, the outcome was inactive.
On the same count and under the same terms, the result for `CSc1ccc(O)cc1C` reads “inactive”; that for `COCCC(=O)OC`, “inactive”.
In the case of `Cc1ccc([N+](=O)[O-])c(C)c1`, the outcome was inactive.
